Here are results for 39 compounds from ChEMBL document CHEMBL5724796, “Tm Shift (DSF) assay results for EUbOPEN Chemogenomics Library” (2024).

Where “and” joins values, the source holds several entries; their conditions need not be identical. Equal entries are not always repeated.

The target in the first assay is Mitogen-activated protein kinase 1 (Homo sapiens) (UniProt P28482). The conditions noted are these: Compound concentration 20.0 uM.
Mitogen-activated protein kinase 1 (Homo sapiens), sequence (P28482 whole entry): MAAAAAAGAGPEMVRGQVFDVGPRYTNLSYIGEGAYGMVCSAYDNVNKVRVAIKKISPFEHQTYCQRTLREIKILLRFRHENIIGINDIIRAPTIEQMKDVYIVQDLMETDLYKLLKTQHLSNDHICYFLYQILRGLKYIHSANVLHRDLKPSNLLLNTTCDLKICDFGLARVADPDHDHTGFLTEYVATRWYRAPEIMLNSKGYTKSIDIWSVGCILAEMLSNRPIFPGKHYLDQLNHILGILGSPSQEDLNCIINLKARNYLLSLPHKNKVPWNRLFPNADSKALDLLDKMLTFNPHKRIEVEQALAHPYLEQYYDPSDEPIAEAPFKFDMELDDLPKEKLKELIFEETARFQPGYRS
What is called ΔTm is the shift of the melting midpoint relative to a reference. Regarding `CC(C)(C)NS(=O)(=O)c1ccc(NC(=O)[C@H](Cc2ccccc2)NC(=O)c2ccc(F)cc2)cc1`, the shift in melting temperature (ΔTm) was -3.67 °C.
The same measure, in the same setting: in the case of `CC(C)(C)OC(=O)NCCCCCN(CCc1ccccc1)C(=O)n1cc(-c2ccc(OC(F)(F)F)cc2)nn1` it was 0.71 °C.
The same measure, in the same setting: in the case of `O=C(CN1CCN(c2ccc(F)cn2)CC1)Nc1nc2c(s1)CCCC2` it was 0.86 °C; in that of `C[C@H](Nc1cc(Cl)nc2c1cnn2[C@@H]1O[C@H](COP(=O)(O)CP(=O)(O)O)[C@@H](O)[C@H]1O)c1ccccc1F`, -0.38 °C.
The same measure, in the same setting: in the case of `OC[C@H]1O[C@@H](c2ccc(F)c(Cc3cc4ccccc4s3)c2)[C@H](O)[C@@H](O)[C@@H]1O` it was 0.05 °C.
Consider `CCn1ncc2c(NC3CCOCC3)c(-c3nnc(Cc4sc(C)nc4C)o3)cnc21`, for which the ΔTm was determined as 0.54 °C.
On to `O=c1[nH][nH]c(=O)c2cc(OCc3ccccc3F)ccc12`, for which the ΔTm was -14.6 °C.
For `Cc1cc(Cl)cc(-c2c3sc(CN4C(=O)C5C(C4=O)C5(C)C)cc3nn2C)c1OC1CCNCC1` (stereo not drawn), the ΔTm is -0.05 °C.
Turning to `COc1cc(C(=O)NCC2(N(C)C)CCCC2)cc(OC)c1OCc1ccccc1`, the shift in melting temperature (ΔTm) was 0.38 °C.
Turning to `CNC(=O)N1CCc2c(c(N3CCCc4cc(-c5cnn(C)c5)c(C(F)F)cc43)nn2C2CCOCC2)C1`, the ΔTm is -0.36 °C.
`Nc1ccccc1NC(=O)c1ccc(CNc2nccc(-c3cccnc3)n2)cc1`: the ΔTm was 0.18 °C.
The same measure, in the same setting: in the case of `CCCCCCCCCCCCCCCCNNC(=O)c1cccs1` it was 0.48 °C; in that of `CN1CCN2c3c(cccc31)[C@@H]1CN(CCCC(=O)c3ccc(F)cc3)CC[C@@H]12`, 0.07 °C.
Regarding `Cn1ncc(-c2nn(C)c3ncnc(N4CCC4)c23)c1-c1ccc(C(F)(F)F)cc1`, the ΔTm amounted to 0.4 °C.
Still for that read-out and setting: the result for `COc1cc2c(NC3CCN(C)CC3)cc(-c3ccc(C)o3)nc2cc1OCCCN1CCCC1` reads 0.01 °C; that for `O=C(NCCCc1ccccc1)c1cccc(-c2cc(O)c3ncccc3c2)c1`, 0.32 °C; that for `N=C(N)SCc1ccc(CN2C(=O)C(=O)c3cc(Br)cc(Br)c32)cc1`, -1.76 °C.
On to `O=C(C[C@@H](C(F)F)n1ccc(F)n1)N1CCC(O)(Cn2cnc3c(cnn3-c3ccc(F)cc3)c2=O)CC1`, for which the thermal shift (ΔTm) worked out at 0.27 °C.
`Cc1c(CN2CCC(Nc3ncnc4sc(CC(F)(F)F)cc34)CC2)ccc2[nH]c(C#N)cc12`: the ΔTm was -1.41 °C.
For the compound `N#Cc1ccc(-c2c3n(c4cccnc24)CCN(C2CC2)C3=O)cc1F`, the ΔTm came out at 0.04 °C.
The same measure, in the same setting: the result for `COc1cc2c(NC3CCN(C4CCCCC4)CC3)nc(N3CCCN(C(C)C)CC3)nc2cc1OCCCN1CCCCC1` reads -0.69 °C; that for `CC(C)NCC(O)COC(Cn1c2ccccc2c2ccccc21)Cn1c2ccccc2c2ccccc21` (stereo not drawn), -15 °C; that for `N#Cc1ccc(-c2csc(NN=C3CCCC3)n2)cc1`, -0.09 °C.
With `O=C(NC[C@H](O)CN1CCc2ccccc2C1)c1cc(NC2COC2)ncn1`, the ΔTm amounted to 0.04 °C.
The same measure, in the same setting: in the case of `CC(C)c1ccc(-c2cc(=O)c3ccccc3o2)cc1` it was 0.37 °C; in that of `CC(C)NC(=O)c1ccc(OC(F)F)c(OCC2CC2)c1`, 0.24 °C.
Same read-out and setting: in the case of `O=C(C1CC1)N1CC[C@@H](Cc2n[nH]c(=O)n2-c2ccc(-c3ccc4occc4c3)cc2)C1` it was 0.34 °C and 0.05 °C.
Same read-out and setting: the result for `CCCCCCCCCCCCCC(=S)NCCCC[C@H](NC(=O)OCc1ccccc1)C(=O)Nc1ccccc1` reads 0.45 °C.
As to `CCNC(=O)c1noc(-c2cc(C(C)C)c(O)cc2O)c1-c1ccc(CN2CCOCC2)cc1`, the ΔTm was -0.06 °C.
As for `Cn1ncc2c(-c3c(-c4ccc(F)cn4)nn4c3COC(C)(C)C4)ccnc21`, the ΔTm was 0.32 °C.
In the case of `CCCCNc1cc(C(=O)O)cc(S(N)(=O)=O)c1Oc1ccccc1`, the ΔTm is 0.13 °C.
Still for that read-out and setting: the result for `CN(C)CCCCC(=O)Nc1ccc(NC(=S)NC(=O)c2ccc(C(C)(C)C)cc2)cc1` reads 0.13 °C; that for `CC(C)C(=O)c1c(C(C)C)nn2ccccc12`, 0.12 °C; that for `Cc1nn(CC(F)(F)F)cc1Nc1ncc(Br)c(NCc2ccc(S(N)(=O)=O)cc2)n1`, 2.84 °C.
As for `NS(=O)(=O)OC[C@H]1C[C@@H](Nc2ncncc2C(=O)c2ccn(Cc3cccc(Br)c3)n2)C[C@@H]1O`, the ΔTm came out at 0.37 °C.
Take `Cc1ncc(Cl)cc1NCc1ccc(C(=O)N[C@@H](CC2CCCC2)C(=O)NC2CC2)s1`: the ΔTm is -3.12 °C.
Still for that read-out and setting: in the case of `Cc1noc(C)c1-c1cc(Cl)c(Nc2ccccc2C(=O)O)c(Cl)c1` it was 0.1 °C; in that of `CC(=O)NCC(=O)N1CCC[C@@H]1B(O)O`, 0.14 °C.
Still for that read-out and setting: the result for `C[C@@H](Nc1nc2c(cnn2C2CCCC2)c(=O)[nH]1)C(=O)N1CC[C@H](F)C1` reads 0.07 °C.

The next assay concerns the target T1, Aurora kinase A (Homo sapiens) (UniProt O14965).
T1 sequence (whole entry): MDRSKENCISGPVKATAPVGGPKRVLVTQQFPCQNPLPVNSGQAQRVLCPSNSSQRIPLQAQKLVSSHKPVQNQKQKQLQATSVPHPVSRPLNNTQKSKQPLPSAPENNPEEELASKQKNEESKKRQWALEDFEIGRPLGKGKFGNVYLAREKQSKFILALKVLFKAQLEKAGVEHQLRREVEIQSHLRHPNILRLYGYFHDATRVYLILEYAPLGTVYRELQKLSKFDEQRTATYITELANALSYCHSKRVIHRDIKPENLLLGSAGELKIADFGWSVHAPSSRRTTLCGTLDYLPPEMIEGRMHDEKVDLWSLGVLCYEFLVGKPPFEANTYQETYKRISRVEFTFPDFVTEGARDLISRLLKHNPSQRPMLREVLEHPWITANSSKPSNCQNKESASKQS
The conditions noted are these: Compound concentration 20.0 uM.
`CC(C)(C)NS(=O)(=O)c1ccc(NC(=O)[C@H](Cc2ccccc2)NC(=O)c2ccc(F)cc2)cc1`: the ΔTm was -0.32 °C.
In the case of `CC(C)(C)OC(=O)NCCCCCN(CCc1ccccc1)C(=O)n1cc(-c2ccc(OC(F)(F)F)cc2)nn1`, the thermal shift (ΔTm) is -2.16 °C.
Same read-out and setting: in the case of `O=C(CN1CCN(c2ccc(F)cn2)CC1)Nc1nc2c(s1)CCCC2` it was -1.16 °C; in that of `C[C@H](Nc1cc(Cl)nc2c1cnn2[C@@H]1O[C@H](COP(=O)(O)CP(=O)(O)O)[C@@H](O)[C@H]1O)c1ccccc1F`, 1.74 °C.
The same measure, in the same setting: the result for `OC[C@H]1O[C@@H](c2ccc(F)c(Cc3cc4ccccc4s3)c2)[C@H](O)[C@@H](O)[C@@H]1O` reads -1.82 °C; that for `CCn1ncc2c(NC3CCOCC3)c(-c3nnc(Cc4sc(C)nc4C)o3)cnc21`, -2.35 °C; that for `O=c1[nH][nH]c(=O)c2cc(OCc3ccccc3F)ccc12`, -0.33 °C.
The same measure, in the same setting: the result for `Cc1cc(Cl)cc(-c2c3sc(CN4C(=O)C5C(C4=O)C5(C)C)cc3nn2C)c1OC1CCNCC1` (stereo not drawn) reads -2.64 °C; that for `COc1cc(C(=O)NCC2(N(C)C)CCCC2)cc(OC)c1OCc1ccccc1`, -0.99 °C.
In the case of `CNC(=O)N1CCc2c(c(N3CCCc4cc(-c5cnn(C)c5)c(C(F)F)cc43)nn2C2CCOCC2)C1`, the ΔTm was -1.06 °C.
As for `Nc1ccccc1NC(=O)c1ccc(CNc2nccc(-c3cccnc3)n2)cc1`, the shift in melting temperature (ΔTm) is 5.93 °C.
As for `CCCCCCCCCCCCCCCCNNC(=O)c1cccs1`, the ΔTm is -0.52 °C.
Still for that read-out and setting: the result for `CN1CCN2c3c(cccc31)[C@@H]1CN(CCCC(=O)c3ccc(F)cc3)CC[C@@H]12` reads -0.26 °C; that for `Cn1ncc(-c2nn(C)c3ncnc(N4CCC4)c23)c1-c1ccc(C(F)(F)F)cc1`, -2.16 °C; that for `COc1cc2c(NC3CCN(C)CC3)cc(-c3ccc(C)o3)nc2cc1OCCCN1CCCC1`, 0.09 °C.
In the case of `O=C(NCCCc1ccccc1)c1cccc(-c2cc(O)c3ncccc3c2)c1`, the ΔTm was -0.61 °C.
As for `N=C(N)SCc1ccc(CN2C(=O)C(=O)c3cc(Br)cc(Br)c32)cc1`, the ΔTm is -5.55 °C.
Same read-out and setting: in the case of `O=C(C[C@@H](C(F)F)n1ccc(F)n1)N1CCC(O)(Cn2cnc3c(cnn3-c3ccc(F)cc3)c2=O)CC1` it was -2.33 °C.
Consider `Cc1c(CN2CCC(Nc3ncnc4sc(CC(F)(F)F)cc34)CC2)ccc2[nH]c(C#N)cc12`, for which the ΔTm is -7.15 °C.
For the compound `N#Cc1ccc(-c2c3n(c4cccnc24)CCN(C2CC2)C3=O)cc1F`, the ΔTm was -2.3 °C.
Still for that read-out and setting: the result for `COc1cc2c(NC3CCN(C4CCCCC4)CC3)nc(N3CCCN(C(C)C)CC3)nc2cc1OCCCN1CCCCC1` reads 0.32 °C.
As for `CC(C)NCC(O)COC(Cn1c2ccccc2c2ccccc21)Cn1c2ccccc2c2ccccc21` (stereo not drawn), the ΔTm was -0.78 °C.
On the same count and under the same terms, the result for `N#Cc1ccc(-c2csc(NN=C3CCCC3)n2)cc1` reads -0.22 °C; that for `O=C(NC[C@H](O)CN1CCc2ccccc2C1)c1cc(NC2COC2)ncn1`, -0.01 °C; that for `CC(C)c1ccc(-c2cc(=O)c3ccccc3o2)cc1`, -1.77 °C.
Still for that read-out and setting: the result for `CC(C)NC(=O)c1ccc(OC(F)F)c(OCC2CC2)c1` reads -2.33 °C.
With `O=C(C1CC1)N1CC[C@@H](Cc2n[nH]c(=O)n2-c2ccc(-c3ccc4occc4c3)cc2)C1`, the ΔTm was -4.5 °C and -1.89 °C.
The same measure, in the same setting: the result for `CCCCCCCCCCCCCC(=S)NCCCC[C@H](NC(=O)OCc1ccccc1)C(=O)Nc1ccccc1` reads -2.19 °C; that for `CCNC(=O)c1noc(-c2cc(C(C)C)c(O)cc2O)c1-c1ccc(CN2CCOCC2)cc1`, 0.68 °C.
Take `Cn1ncc2c(-c3c(-c4ccc(F)cn4)nn4c3COC(C)(C)C4)ccnc21`: the ΔTm was -1.67 °C.
Turning to `CCCCNc1cc(C(=O)O)cc(S(N)(=O)=O)c1Oc1ccccc1`, the ΔTm turned out to be 0.14 °C.
For the compound `CN(C)CCCCC(=O)Nc1ccc(NC(=S)NC(=O)c2ccc(C(C)(C)C)cc2)cc1`, the ΔTm was -2.09 °C.
Same read-out and setting: the result for `CC(C)C(=O)c1c(C(C)C)nn2ccccc12` reads -2.35 °C; that for `Cc1nn(CC(F)(F)F)cc1Nc1ncc(Br)c(NCc2ccc(S(N)(=O)=O)cc2)n1`, 6.65 °C; that for `NS(=O)(=O)OC[C@H]1C[C@@H](Nc2ncncc2C(=O)c2ccn(Cc3cccc(Br)c3)n2)C[C@@H]1O`, -1.76 °C.
Still for that read-out and setting: in the case of `Cc1ncc(Cl)cc1NCc1ccc(C(=O)N[C@@H](CC2CCCC2)C(=O)NC2CC2)s1` it was 7.63 °C; in that of `Cc1noc(C)c1-c1cc(Cl)c(Nc2ccccc2C(=O)O)c(Cl)c1`, -2.08 °C.
Still for that read-out and setting: in the case of `CC(=O)NCC(=O)N1CCC[C@@H]1B(O)O` it was -1.86 °C; in that of `C[C@@H](Nc1nc2c(cnn2C2CCCC2)c(=O)[nH]1)C(=O)N1CC[C@H](F)C1`, -2 °C.
